In the library only some 2.8% were active in any assay of this set; here they are far more common.
IP6K1 inhibitor: IP6K1 kinase inhibition. Q92551. IP6K1 kinase, ADP-Glo luminescence, 2 h; active compounds read low. activity change, % (series mostly up to about 58 µM). 140,000 compounds, 0.81% hits. AID 1645851; in the data active = activity change below about -25%
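ADP-Glo luminescence measures ADP made by human IP6K1 during a 2 h RT reaction with ATP/IP6 (mix at 1.3 mM/130 uM); top library doses 57.5 and 19.1 uM final.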
KDM5B inhibitor: inhibitors of human KDM5B histone demethylase | Q9UGL1 | KDM5B demethylase, FDH-coupled NADH fluorescence (FDH is formaldehyde dehydrogenase) | Potency, µM (doses to about 57.7 µM), most hits filed as inhibitors | 220,000 compounds, 2.6% hits; also: nearly all actives have a fitted effect of over 70% in size
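KDM5BΔAP (200 nM final) in 50 mM HEPES pH 7.5, 0.01% Tween-20 was preincubated 10 min at RT with compound over a concentration range. Substrate mix (H3K4me3 12.5 µM, α-KG 25 µM, Fe²⁺, ascorbate, NAD⁺, FDH) was added, and NADH fluorescence change over 30 min gave dose-response curves.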
IP6K1 conf: confirmation of human IP6K1 inhibitors; shares compounds with IP6K1 inhibitor; recombinant IP6K1 kinase, ADP-Glo luminescence, 2 h; Potency, µM (top dose mostly 49 µM), most hits filed as inhibitors; 1,200 compounds, 13% hits; also: nearly all actives have a fitted effect of over 65% in size
A number is an active result. Unless noted, calls follow the shape of the dose curve; as a rule, active = well fitted inhibition curve with a large enough effect; inconclusive = small, poorly fitted or top-dose-only effect; inactive = no such curve, though single readings can be large or run the other way.

What do the screens show for `N[C@@H](Cc1cc(I)c(O)c(I)c1)C(=O)O`?
IP6K1 inhibitor: -62; IP6K1 conf: inactive

How did Cc1nn(-c2ccccc2)c(C)c1CC(=O)N1CCN(S(=O)(=O)c2ccccc2F)CC1 do in these assays?
KDM5B inhibitor: inactive

What do the screens show for `c1cc(-c2cc(-c3ccncc3)c3cncn3c2)cc(N2CCOCC2)c1`?
IP6K1 inhibitor: inactive; KDM5B inhibitor: inactive

What do the screens show for `CC(=O)Nc1ccccc1SC(F)(F)F`?
KDM5B inhibitor: inactive

How did Cc1ccc(C(=O)Oc2cc(-c3ccc4c(c3)OCO4)cc(=O)c3c(C)oc(C)c23)cc1 do in these assays?
IP6K1 inhibitor: -54; KDM5B inhibitor: inconclusive; IP6K1 conf: inconclusive

How did CCOC(=O)c1cnc2ccc(-c3cncc(NS(=O)(=O)c4ccccc4)c3)cn12 do in these assays?
IP6K1 inhibitor: inactive; IP6K1 conf: inconclusive

What do the screens show for `Cn1cc(NC(=O)C2CC(=O)N(c3n[nH]c4cccc(F)c34)C2)cn1` (stereo not drawn)?
IP6K1 inhibitor: inactive; KDM5B inhibitor: inactive

How did Cn1c(=O)c2c(c3ccccc31)OC(=O)CC2c1c[nH]c2ccccc12 (stereo not drawn) do in these assays?
KDM5B inhibitor: inactive

What do the screens show for `COc1cccc(Cn2c(C)c(CNCc3ccccc3Cl)c(C(=O)O)c2C)c1`?
IP6K1 inhibitor: -27; KDM5B inhibitor: inactive; IP6K1 conf: inactive

What do the screens show for `N#CCCC(C#N)CSc1nnc(-c2c[nH]c3ccccc23)n1C1CC1` (stereo not drawn)?
KDM5B inhibitor: inactive

Results for CNC(=O)c1ccc(NC(=O)c2nsc3ccccc23)cc1 ?
IP6K1 inhibitor: -27; KDM5B inhibitor: inactive; IP6K1 conf: inconclusive

How did COc1cccc(-c2c(C(=O)NCCc3ccccc3)nc3sccn23)c1 do in these assays?
IP6K1 inhibitor: inactive

What do the screens show for `CCOC(=O)c1cnc2c(Cl)c(Cl)ccc2c1NCCOC(=O)C(C)C`?
KDM5B inhibitor: inactive

Results for O=C(c1ccc(=O)[nH]c1)N1CCC(C(=O)N2CCc3c(nc4cc(-c5ccccc5)[nH]n4c3=O)C2)CC1 ?
IP6K1 inhibitor: inactive; KDM5B inhibitor: inconclusive

Results for CC(C)NC(=O)N1CCC(N2C(=O)C3(CCCC3)C2c2ccccc2)CC1 (stereo not drawn) ?
IP6K1 inhibitor: inactive; KDM5B inhibitor: inactive

How did Cc1ccc(S(=O)(=O)c2[nH]c(-c3ccccc3)nc2SCC(=O)O)cc1 do in these assays?
IP6K1 inhibitor: -26; KDM5B inhibitor: inactive; IP6K1 conf: inactive

Results for O=C(NCc1ccc(F)cc1)c1cc(-c2ccc(Cl)cc2Cl)c2cccn2n1 ?
IP6K1 inhibitor: inactive; KDM5B inhibitor: inactive

Results for O=C(NC1CCC(C(F)(F)F)CC1)c1ccsc1 (stereo not drawn) ?
KDM5B inhibitor: inactive

What do the screens show for `Cc1ccc(/C=C/c2onc(C)c2S(=O)(=O)N2CCC(C(=O)NCc3ccco3)CC2)cc1`?
IP6K1 inhibitor: inactive; KDM5B inhibitor: inconclusive

What do the screens show for `Cc1ccc(-c2n[nH]c3c2C(c2ccccc2Cl)N(c2ccc(C(=O)O)cc2)C3=O)cc1` (stereo not drawn)?
IP6K1 inhibitor: -28.6; KDM5B inhibitor: inactive; IP6K1 conf: inactive

What do the screens show for `CS(=O)(=O)N1CCCc2cc(C(=O)Nc3cccc(-c4nnc5n4CCCCC5)c3)ccc21`?
KDM5B inhibitor: inactive

What do the screens show for `CN1CCC(N2CCN(C(=O)CCc3ccnc(N4CCOCC4)c3)CC2)CC1`?
IP6K1 inhibitor: inactive; KDM5B inhibitor: inconclusive

Results for Cc1ccc(/C=C/c2onc(C)c2S(=O)(=O)N2CCC(C(=O)N(CCC(C)C)Cc3ccco3)CC2)cc1 ?
IP6K1 inhibitor: -38.1; KDM5B inhibitor: inactive; IP6K1 conf: inactive

How did CCCCc1ccc(Nc2ncnc3c2cnn3-c2ccc(OC)cc2)cc1 do in these assays?
KDM5B inhibitor: inactive

Results for COCCn1c(CO)nnc1C1CC(NC(=O)C2(C)CCCC2)C1 (stereo not drawn) ?
IP6K1 inhibitor: -28; KDM5B inhibitor: inactive; IP6K1 conf: inactive

What do the screens show for `O=C(CC1N=C2c3ccccc3N=C(SCc3ccccc3Cl)N2C1=O)NCc1cccs1` (stereo not drawn)?
IP6K1 inhibitor: inactive; KDM5B inhibitor: inactive

What do the screens show for `COc1ccc(NC(=O)c2ccc3c(SCC(=O)O)c4c(nc3c2)CCCC4)c(OC)c1`?
IP6K1 inhibitor: -26; KDM5B inhibitor: inconclusive; IP6K1 conf: inactive

What do the screens show for `Cc1ccccc1Nc1nc(N)c(C(=O)c2ccccc2Cl)s1`?
IP6K1 inhibitor: -52; KDM5B inhibitor: inactive; IP6K1 conf: 3.3µM

Results for COc1ccc(C(=O)N2CCOC3(CCN(C(=O)C(N)Cc4ccccc4)CC3)C2)cc1 (stereo not drawn) ?
IP6K1 inhibitor: inactive; KDM5B inhibitor: inactive

How did CC(C)(Oc1nn(CC2CCOCC2)c2ccccc12)C(=O)NCc1ccncc1 do in these assays?
IP6K1 inhibitor: inactive; KDM5B inhibitor: inactive

Results for O=C(/C=C/c1ccccc1C(F)(F)F)c1ccc(N2CCCCCC2)cc1 ?
KDM5B inhibitor: inactive

Results for CCc1ccc(CNC(=O)c2ncoc2-c2cccc(OC)c2)cc1 ?
KDM5B inhibitor: inactive

What do the screens show for `COc1ccc(OC)c(NC(=O)Cn2c(-c3cccc(Cl)c3)nc(C)c(CCO)c2=O)c1`?
IP6K1 inhibitor: inactive; KDM5B inhibitor: inactive

What do the screens show for `COC1CCCN(c2ccc(C(=O)NCCCn3ccnc3C(C)C)cn2)C1` (stereo not drawn)?
IP6K1 inhibitor: inactive; KDM5B inhibitor: inconclusive

What do the screens show for `C=CCN(C)C(=O)[C@@H](C)C1CC[C@@]2(C)Cc3sc(CSc4ccccc4)nc3[C@@H](C)[C@@H]2[C@H]1O` (stereo partly drawn)?
IP6K1 inhibitor: inactive; KDM5B inhibitor: inactive

What do the screens show for `Cc1ncc(CO)c(CN2CCCCC23Cc2ccccc2CNC3=O)c1O` (stereo not drawn)?
IP6K1 inhibitor: inactive; KDM5B inhibitor: inactive

Results for O=C(O)Cn1ccc2cc(OCCc3cccc(-c4ccccc4)c3)cnc21 ?
IP6K1 inhibitor: inactive; KDM5B inhibitor: inconclusive

Results for CCn1c(CO)nnc1C1CC(NC(=O)c2ccc3nc(C)oc3c2)C1 (stereo not drawn) ?
IP6K1 inhibitor: inactive; KDM5B inhibitor: inactive

How did CC(C)CNC(=O)c1ccnc(-c2nnc3ccc(Nc4ccccc4)nn23)c1 do in these assays?
IP6K1 inhibitor: -28; KDM5B inhibitor: inconclusive; IP6K1 conf: inconclusive

Results for CC(C)Oc1ccc(C(=O)Nc2cccc(-c3nc4ccccc4o3)c2)cc1 ?
KDM5B inhibitor: inactive

What do the screens show for `CC1(CCCCc2ccccc2)COc2ccc(C(=O)N3CC(O)C3)cc2N1` (stereo not drawn)?
IP6K1 inhibitor: inactive; KDM5B inhibitor: inconclusive

How did CCOc1ccc(-c2cc(C(=O)Nc3ccc(NC(C)=O)cc3)no2)cc1 do in these assays?
IP6K1 inhibitor: -27; KDM5B inhibitor: inconclusive; IP6K1 conf: inactive

Results for CCCCNC(=O)CN1CCN(c2ncc(NC(=O)c3ccc(Cl)cc3)cc2C(=O)O)CC1 ?
IP6K1 inhibitor: -58.5; KDM5B inhibitor: inconclusive; IP6K1 conf: inconclusive

What do the screens show for `C[S+](=O)([O-])N1CC2(CCN(Cc3ccccn3)CC2)Cc2ccccc21`?
IP6K1 inhibitor: inactive; KDM5B inhibitor: inactive

Results for Cn1nccc1C(=O)N[C@@H]1CN(c2ncccn2)C[C@H]1CO ?
IP6K1 inhibitor: inactive; KDM5B inhibitor: inconclusive

What do the screens show for `NC(=O)Cc1c[nH]c2ncc(-c3ccc(F)cc3)cc12`?
IP6K1 inhibitor: -29.2; KDM5B inhibitor: 35.5µM; IP6K1 conf: inconclusive

How did Cc1nnnn1Cc1ccc(C(=O)N2CCc3nc(-c4cn[nH]c4)[nH]c3C2)cc1 do in these assays?
IP6K1 inhibitor: inactive; KDM5B inhibitor: inactive

How did Cc1nn(-c2ccccc2)c2c1C(C)N(C1CCN(C(=O)NC3CCCC3)CC1)C2=O (stereo not drawn) do in these assays?
IP6K1 inhibitor: inactive

How did Cc1nc2scc(CC(=O)N3CCC(C)CC3)n2c(=O)c1-c1cc(C)n(-c2cccc(Cl)c2)n1 do in these assays?
IP6K1 inhibitor: inactive; KDM5B inhibitor: inconclusive

What do the screens show for `Cc1ccc(-c2cccc(CN3CCCC3C(=O)NCc3ccccc3)c2)cc1Cl` (stereo not drawn)?
IP6K1 inhibitor: inactive

Assay outcomes as filed in PubChem BioAssay.
